Reference: PMC4336329 (PLoS ONE, 2015)
Out of some 310,000 compounds screened, about 14,000 (4.5%) showed an effect of 50% or more. The effect is printed as a negative number. The sample holds strong results, similar compounds and a random draw of the others, so the mix is not that of the screen.

The molecules below were run against human ether-à-go-go-related gene (hERG) potassium channel (human, UniProt Q12809) (assay: primary screen, population patch clamp on CHO cells stably expressing hERG; higher = less effect of the substance).
Chain of human ether-à-go-go-related gene (hERG) potassium channel (Q12809 whole entry, looked up): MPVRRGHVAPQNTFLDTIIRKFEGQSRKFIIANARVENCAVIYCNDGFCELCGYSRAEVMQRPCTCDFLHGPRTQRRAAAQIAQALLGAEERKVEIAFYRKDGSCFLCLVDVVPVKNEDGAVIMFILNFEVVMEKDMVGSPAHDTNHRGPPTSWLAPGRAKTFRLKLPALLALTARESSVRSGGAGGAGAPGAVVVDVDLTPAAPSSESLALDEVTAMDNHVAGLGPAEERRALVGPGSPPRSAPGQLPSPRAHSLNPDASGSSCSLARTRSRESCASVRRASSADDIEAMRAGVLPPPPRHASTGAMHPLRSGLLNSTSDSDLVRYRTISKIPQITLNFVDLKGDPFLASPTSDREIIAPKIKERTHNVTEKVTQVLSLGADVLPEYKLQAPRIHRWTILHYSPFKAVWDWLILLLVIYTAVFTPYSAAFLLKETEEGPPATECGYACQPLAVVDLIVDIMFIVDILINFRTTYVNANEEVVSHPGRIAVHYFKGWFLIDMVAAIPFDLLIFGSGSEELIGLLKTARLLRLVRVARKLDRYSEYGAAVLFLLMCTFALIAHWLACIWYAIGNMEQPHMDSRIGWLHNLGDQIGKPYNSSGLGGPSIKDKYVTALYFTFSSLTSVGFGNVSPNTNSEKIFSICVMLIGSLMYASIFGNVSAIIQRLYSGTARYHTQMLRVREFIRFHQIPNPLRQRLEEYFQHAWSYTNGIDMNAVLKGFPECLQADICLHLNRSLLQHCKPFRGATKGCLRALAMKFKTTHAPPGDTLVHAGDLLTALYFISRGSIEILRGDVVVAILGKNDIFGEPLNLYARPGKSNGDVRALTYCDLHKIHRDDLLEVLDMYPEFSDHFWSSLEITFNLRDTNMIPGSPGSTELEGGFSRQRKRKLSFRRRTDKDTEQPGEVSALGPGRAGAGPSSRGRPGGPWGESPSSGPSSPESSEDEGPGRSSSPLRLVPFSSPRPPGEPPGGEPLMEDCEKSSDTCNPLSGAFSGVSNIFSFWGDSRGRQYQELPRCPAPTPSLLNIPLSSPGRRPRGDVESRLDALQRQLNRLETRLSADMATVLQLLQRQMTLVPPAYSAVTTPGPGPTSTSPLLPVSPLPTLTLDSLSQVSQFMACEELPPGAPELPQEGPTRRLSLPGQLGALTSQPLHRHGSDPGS
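Also: peak tail current of the secondary pulse compared with the same well before compound.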

| Structure (SMILES) | hERG current change (%, negative = inhibition) at 10uM |
| --- | --- |
| COc1ccc(/C=C(\NC(=O)c2ccc(C)cc2)C(=O)NCC2CCCO2)cc1 (stereo not drawn) | -8.44% |
| CCC/C=C1/CCCOC(C(=O)NCc2cc(C)n(C)n2)(C(F)(F)F)C1 (stereo not drawn) | 5.48% |
| CCOC(=O)c1c(C)nsc1NC(=O)c1ccco1 | -4.79% |
| COc1cc(SC)ccc1C(=O)N1CCN(Cc2ccc3c(c2)OCO3)CC1 | -34.3% |
| Cc1ccc(CNC(=O)CN(c2cccc([N+](=O)[O-])c2)S(=O)(=O)c2ccccc2)cc1 | -25% |
| Cc1cc2nc(C3CCN(CC4COc5ccccc5O4)CC3)[nH]c2cc1C (stereo not drawn) | -73.9% |
| CCOC(=O)c1cccc(NC(=O)CSc2nnc(COc3ccccc3)n2CC)c1 | -51.3% |
| Cc1sc2ncn(CC(=O)N3CCN(c4ccccc4)CC3)c(=O)c2c1S(=O)(=O)N1CCOCC1 | -16% |
| O=C(CCN1C(=O)c2ccccc2C1=O)NCc1ccccc1 | 10.2% |
| COc1ccc(CN2CCN(Cc3ccc(C(F)(F)F)cc3)CC2)cc1.O=C(O)C(=O)O | -65.7% |
| CCCC(c1nnnn1Cc1ccco1)N1CCN(C(=O)c2ccco2)CC1.Cl (stereo not drawn) | -11.8% |
| CC1CCCN(CCOc2cccc(Oc3ccccc3)c2)C1.O=C(O)C(=O)O (stereo not drawn) | -64.7% |
| O=C(Nc1ccc(-c2nnc3n2CCCCC3)cc1)c1ccco1 | 5.26% |
| O=C1CSC(c2ccc([N+](=O)[O-])cc2)N1Cc1ccccc1 (stereo not drawn) | -48.8% |
| CCCOc1ccccc1-n1sc2c(c1=S)-c1cc(OC)cc3c1N(C(=O)C3=O)C2(C)C | 18.5% |
| O=C(N/C(=C\c1ccc([N+](=O)[O-])cc1)C(=O)N1CCCCC1)c1ccc(Br)o1 | -72% |
| CCOc1ccc(/C=N/Nc2cc(C)nc(N3CCOCC3)n2)cc1 | 3.47% |

| Structure (SMILES) | hERG current change (%, negative = inhibition) at 10uM |
| --- | --- |
| Cc1ccc2c(c1)C1CN(C)CCC1N2C(=O)COc1ccc(N(C)C(=O)c2ccccc2)cc1 (stereo not drawn) | -11.6% |
| COc1cc(/C=N/NC(=O)Cc2ccccc2)ccc1Oc1ccc([N+](=O)[O-])cc1[N+](=O)[O-] | 1.03% |
| CCN(C(=O)CCS(=O)(=O)c1cc2c(cc1Cl)NC(=O)CO2)c1ccccc1 | -21.8% |
| CCCCCCC/C=N/Nc1nnc(Cc2ccccc2)c(=O)[nH]1 | 33.2% |
| Cc1noc(C)c1C(=O)NCCc1ccccc1 | 0.324% |
| COc1ccccc1CNS(=O)(=O)c1csc(C(N)=O)c1 | 20.1% |
| COc1ccccc1/C=C1/C(=O)ON=C1C | 12.5% |
| O=C(CN1C(=O)CCOc2ccccc21)Nc1ccc(Cl)c(S(=O)(=O)N2CCOCC2)c1 | -7.44% |
| CCOC(=O)C1CCCN(C(=O)c2cn(CC)c3ccc(S(=O)(=O)N(C)C)cc3c2=O)C1 (stereo not drawn) | 11.9% |
| CN(Cc1ccccc1)S(=O)(=O)c1ccc(Cl)c(C(=O)NCc2cccnc2)c1 | -32.8% |
| CN1CCN(c2nc3c(c(=O)[nH]c(=O)n3C)n2CCCSc2nnnn2-c2ccccc2)CC1 | -51.2% |
| Clc1cc(Br)ccc1OCCOCCN1CCOCC1 | -36.7% |
| Cn1c(SCC(=O)N/N=C/c2ccc(O)c(O)c2)nc2ccccc21 | 4.68% |
| COc1ccc(OC)c(S(=O)(=O)N2CCC(C(=O)NCc3ccccc3)CC2)c1 | -9.9% |
| Fc1ccc(C2C3=C(Nc4ncnn42)c2ccccc2OC3c2ccncc2)cc1 (stereo not drawn) | -60.4% |
| COc1ccccc1C(CNc1ncnc2sc(C)c(C)c12)N(C)C (stereo not drawn) | -55.4% |
